# Measured values: PubChem BioAssay AID488969 (Vanderbilt High Throughput Screening Facility, 2010)
# Whole data set: some 110,000 compounds, median “z-score” near -0.1, cut for the highest 2% near 2. The full list was thinned out, with the highest values kept by preference. Activity calls are given as the source filed them.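 How the source made its calls: active means z-score in the third read window above 3 or below -3; inactive means the rest.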
# Target: Metabotropic glutamate receptor 8 (Rattus norvegicus) (UniProt P70579)
# Assay: mGluR8 Gi/Go-coupled signaling modulation – cell-based, rat, thallium flux, HTS, primary screen (AID 488969)
# Conditions: HEK293 rat mGluR8, GIRK (G protein-gated inwardly rectifying potassium channel) thallium flux, FluoZin2; at 10 µM; stronger effect = higher value; submaximal glutamate (EC20) added with thallium
# Sequence of Metabotropic glutamate receptor 8 (Rattus norvegicus) (P70579 whole entry, looked up): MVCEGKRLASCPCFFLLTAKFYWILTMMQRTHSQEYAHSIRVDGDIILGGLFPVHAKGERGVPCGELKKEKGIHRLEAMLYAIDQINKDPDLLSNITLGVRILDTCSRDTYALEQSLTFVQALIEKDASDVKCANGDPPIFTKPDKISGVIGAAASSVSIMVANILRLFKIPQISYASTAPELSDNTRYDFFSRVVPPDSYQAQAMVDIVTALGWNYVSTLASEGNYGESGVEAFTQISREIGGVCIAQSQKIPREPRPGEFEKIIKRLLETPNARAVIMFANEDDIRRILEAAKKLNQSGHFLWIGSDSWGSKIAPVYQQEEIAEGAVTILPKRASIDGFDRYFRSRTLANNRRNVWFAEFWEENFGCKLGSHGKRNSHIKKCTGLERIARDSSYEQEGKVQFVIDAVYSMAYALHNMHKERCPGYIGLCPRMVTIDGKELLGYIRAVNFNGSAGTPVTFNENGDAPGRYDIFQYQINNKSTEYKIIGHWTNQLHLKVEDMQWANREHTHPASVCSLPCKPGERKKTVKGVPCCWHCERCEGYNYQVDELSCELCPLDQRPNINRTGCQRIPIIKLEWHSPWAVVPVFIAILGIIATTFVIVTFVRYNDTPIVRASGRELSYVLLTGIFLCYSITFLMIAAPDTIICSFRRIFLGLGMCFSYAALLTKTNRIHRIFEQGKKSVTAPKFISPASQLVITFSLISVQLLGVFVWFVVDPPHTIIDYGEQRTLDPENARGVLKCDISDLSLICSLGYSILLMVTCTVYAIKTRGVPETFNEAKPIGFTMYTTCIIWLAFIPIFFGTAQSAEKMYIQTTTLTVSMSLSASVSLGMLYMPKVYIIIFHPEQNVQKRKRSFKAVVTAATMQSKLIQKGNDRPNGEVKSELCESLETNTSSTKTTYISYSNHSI
row,SMILES,z-score
1,CC(=O)/C=C(\C)Nc1ccc(-c2cnc(-c3ccccc3)o2)cc1,0.0863
2,Cc1cc2nc3c(nc2cc1C)C1(C(=O)N(C)C)CCC3(C)C1(C)C (stereo not drawn),-0.192
3,O=C(Nc1ccc2c(c1)OCCO2)NC12CC3CC(CC(C3)C1)C2,2.32
4,CCN1CCCC1CNC(=O)CS(=O)(=O)Cc1nc(-c2ccccc2C)oc1C (stereo not drawn),1.21
5,CN(/N=C/c1ccc(O)cc1O)c1nc(-c2ccccc2)cc(-c2ccccc2)n1,0.141
6,CCCc1nc2oc3c(NCCN(C)C)ncnc3c2c2c1CCCC2,0.466
7,CCOC(=O)c1c(NC(=O)C2CCCO2)sc(C(N)=O)c1C (stereo not drawn),-0.0328
8,Cc1ccc(NC(=O)C2CC(=O)OC23CCOC(C)(C)C3)cc1 (stereo not drawn),-0.427
9,Cc1[nH]n(-c2ccccc2)c(=O)c1S(=O)(=O)c1ccccc1,-0.642
10,COc1ccc(N=Cc2cc3c(cc2O)OC(N)=C(C#N)C3c2ccccc2)cc1 (stereo not drawn),-1.18
11,CCCN(CCC)CCCNC(=O)c1cc2c(=O)n(C)c3ccccc3c2n1C,4 (active)
12,Cc1cccc(C)c1NC1=NC(=S)N(c2ccc(N(C)C)cc2)C1(C)C,1.87
13,Cc1cccc(C(=O)NNC(=O)c2ccc(-c3ccccc3)cc2)c1,0.252
14,COc1ccc(S(=O)(=O)N(C(C)=O)c2ccc(OC(C)=O)c3ccccc23)cc1[N+](=O)[O-],-0.812
15,CNC(=O)CN1C(=O)c2cccc3cccc1c23,0.394
16,Cc1cc(-c2ccc(F)cc2)nc2cc(C(N)=O)nn12,0.242
17,CCOC(=O)c1c(NC(=O)OC)sc2c1CCC2,0.00121
18,CCOC(=O)Cn1c(=O)oc2cc(S(=O)(=O)Nc3c(C)cc(C)cc3C)ccc21,-0.223
19,O=C(NC(=S)Nc1ccc(N2CCOCC2)c(Cl)c1)c1cncc(Br)c1,7.69 (active)
20,O=C(O)C1CCCN1C(=O)c1cccs1 (stereo not drawn),0.319
21,Cc1cc(N2CCOCC2)nc2ccccc12,-0.0968
22,Cc1ccc(/C=C/C(=O)NC(=S)N2CCN(C)CC2)cc1,-0.241
23,O=C(C1=C(O)/C(=C/c2ccc(O)cc2)CCC1)C(F)(F)F,0.181

row,SMILES,z-score
1,COc1cc2c(cc1NC(=O)COc1ccccc1OC)oc1ccccc12,5.54 (active)
2,Cc1ccc(-c2n[nH]c(=S)n2/N=C\c2ccco2)cc1,-0.16
3,C/C(=N\NC(N)=S)C12CC3CC(CC(C3)C1)C2,2.47
4,CC(C)OCCCNC(=O)C(C)Oc1ccccc1 (stereo not drawn),-0.305
5,C=C(C)C1CC=C(C)/C(=N/NC(=O)COc2cccc3ccccc23)C1 (stereo not drawn),0.0808
6,CCOC(=S)NC(=O)c1sc2ccccc2c1Cl,11.1 (active)
7,CCN(CC)CCCn1c(=S)[nH]c2cc(OC)c(OC)cc2c1=O,-0.0622
8,O=C(C1CCCN(Cc2ccccc2)C1)N1CCCCC1 (stereo not drawn),0.122
9,COc1ccccc1N(CC(=O)NCc1cccnc1)S(C)(=O)=O,0.0794
10,C/C(N)=C(/C#N)C(=O)CSc1nnnn1-c1ccc(C)cc1,0.331
11,CCN(CC)S(=O)(=O)c1ccc(N2CCOCC2)c(NC(=O)Cc2ccccc2)c1,-0.339
12,Clc1ccc(/C=N/Nc2nn[nH]n2)cc1,-1.27
13,CCN(CC)CCCn1c(C)cc2c(c1=O)C(c1cccc(Cl)c1)C(C#N)=C(N)O2 (stereo not drawn),2.38
14,O=C(Nc1ccc(F)cc1)c1ccccc1,-0.000317
15,CCOC(=O)N1CCC(N2C(=O)c3ccccc3C2Nc2c(C)cccc2C)CC1 (stereo not drawn),-0.177
16,CCCCn1c(-c2ccoc2C)n[nH]c1=S,0.216
17,CCOC(=O)C1=NNC(C(=O)c2ccc(C)cc2)C1c1ccc(C)cc1 (stereo not drawn),-0.512
18,Cn1c(=O)[nH]c(=O)c2c1nc(NC1CCCCC1)n2Cc1ccccc1,0.331
19,Cc1cc(N2CCCCCC2)nc2ccccc12,-0.134
20,O=C(CCc1nc(-c2ccc(Cl)cc2)no1)OCc1ccc(Br)cc1,-0.0119
21,CCOC(=O)c1ccccc1NC1c2ccccc2C(=O)N1C1CCN(C(=O)OCC)CC1 (stereo not drawn),-0.69
22,COc1cccc(CNC(=O)C2CCN(Cc3cnn(-c4ccccc4)c3-n3cccc3)CC2)c1,2.66
23,COc1ccc2cc3cc(C(=O)NC(C)C)oc3nc2c1,0.629

row,SMILES,z-score
1,COc1ccccc1NC(=O)CSc1nc(O)c(Cc2ccccc2)c(=O)[nH]1,0.381
2,CCc1ccc(NC(=O)N(CCCOC(C)C)C2CCN(C(C)=O)CC2)cc1,0.807
3,OC(CN=c1sc2ccccc2n1CC(O)COc1ccccc1)COc1ccccc1 (stereo not drawn),0.0732
4,COc1ccc(-c2nc(N)nc(C)c2Oc2ccccc2Br)c(O)c1,-0.381
5,Cc1cccc(NC(=O)c2ccccc2Br)n1,0.0402
6,O=[N+]([O-])c1ccccc1N/N=C/c1cc2ccccc2nc1Cl,-0.459
7,COc1ccc(-c2nnc(SCC(=O)Oc3ccc(C)cc3)o2)cc1,-0.915
8,Nc1nnc(C(=O)c2ccccc2N)s1,4.29 (active)
9,Cc1ccc(CC(=O)N2CCN(c3cccc(C(F)(F)F)c3)CC2)cc1,6.97 (active)
10,Cc1ccc(/C=C/C(=O)C2C(=O)c3ccccc3C2=O)cc1,0.871
11,O=C(NC(=S)N1CCCCCC1)C1CC1,0.000532
12,Cn1nnnc1SCc1nnc(-c2ccc(Cl)cc2)o1,2.68
13,COc1cc(NC(=O)c2cccnc2Sc2ccc(Cl)cc2)cc(OC)c1OC,-0.134
14,CCCCOC(=O)CSc1n[nH]c(=O)[nH]c1=O,-0.957
15,CCN(CC)c1ncnc2c1cnn2C,-0.228
16,CCOc1ccc(CN(Cc2ccco2)S(=O)(=O)c2ccc(-n3cnnn3)c(OC)c2)cc1,2.75
17,COc1ccc(NC(=O)c2nc[nH]c2C(=O)Nc2ccccc2C)cc1,0.48
18,N#C/C(=C\c1cccs1)C(=O)NCc1cccnc1,-0.112
19,Cc1noc(C)c1S(=O)(=O)N1CCC(C(=O)N(C)Cc2ccccc2)CC1,-0.182
20,COc1ccc2occ(C(=O)c3cccs3)c2c1,0.191
21,O=C(Cn1nnc(-c2ccccc2F)n1)NCCc1ccccc1,-0.146
22,O=C(COC(=O)Cn1cnc2ccccc2c1=O)Nc1ccccc1Sc1ccc(Cl)cc1,0.148
